HT1080-NT tox: qHTS for induction of synthetic lethality in tumor cells producing 2HG: qHTS for the HT-1080-NT fibrosarcoma cell line; HT-1080-NT fibrosarcoma viability, CellTiter-Glo ATP luminescence, 48 h; Potency, µM (highest dose often 46.1 µM), without a hit: top-dose activity, negative = less viability, actives largely listed as cytotoxic; 1.6% of 360,000 active; AID 686970, 2013;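 note: NT is the 2HG producing partner of a matched IDH1 knockdown line; potency is the fitted concentration of half-maximal effect; 0% = DMSO-treated cells and -100% = media-only wells without cells; nearly all actives have a fitted effect of over 55% in size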
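A 48-hour cytotoxicity screen used HT-1080-NT cells plated 2 hours before compound delivery. ATP-based CellTiter-Glo luminescence measured viability, normalized to DMSO and no-cell controls.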
ALOX12 inh: Primary qHTS assay for inhibitors of human arachidonate 12S-lipoxygenase (ALOX12): Round 2. Polyunsaturated fatty acid lipoxygenase ALOX12 (Homo sapiens), P18054. purified 12hLO, xylenol orange hydroperoxide absorbance. Potency, µM (doses to about 108 µM), for inactives: top-dose activity change, negative = inhibition, hits mostly inhibitors. 1.1% of 580,000 active. AID 1671190, 2021; note: potency is the fitted concentration of half-maximal effect
Target sequence (P18054 whole entry, looked up): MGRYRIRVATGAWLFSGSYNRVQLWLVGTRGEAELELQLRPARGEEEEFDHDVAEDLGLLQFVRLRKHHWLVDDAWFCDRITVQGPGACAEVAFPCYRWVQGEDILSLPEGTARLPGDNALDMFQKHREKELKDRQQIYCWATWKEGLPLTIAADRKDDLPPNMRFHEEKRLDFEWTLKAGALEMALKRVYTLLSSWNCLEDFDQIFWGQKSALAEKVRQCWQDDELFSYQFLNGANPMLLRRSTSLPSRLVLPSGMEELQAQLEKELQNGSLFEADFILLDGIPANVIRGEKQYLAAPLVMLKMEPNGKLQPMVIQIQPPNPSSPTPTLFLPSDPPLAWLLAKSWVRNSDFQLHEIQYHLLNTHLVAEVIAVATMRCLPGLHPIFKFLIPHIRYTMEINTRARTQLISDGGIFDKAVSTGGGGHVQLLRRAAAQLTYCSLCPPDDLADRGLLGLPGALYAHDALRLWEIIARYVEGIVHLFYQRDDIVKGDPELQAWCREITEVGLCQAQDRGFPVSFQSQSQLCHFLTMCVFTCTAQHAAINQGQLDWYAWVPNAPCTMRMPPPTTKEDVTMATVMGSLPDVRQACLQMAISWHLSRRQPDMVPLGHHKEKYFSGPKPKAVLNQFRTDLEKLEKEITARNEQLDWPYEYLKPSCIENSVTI
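Hydroperoxide product was detected by ferrous iron/xylenol orange as the 573 to 405 nm absorbance ratio. Arachidonic acid at 40 uM (final) was turned over for 30 min at room temperature by 150 nM human 12hLO, pH 7.0 Hepes buffer, after 15 min compound preincubation.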
DT40 TDP1 CPT: qHTS for Inhibitors of human tyrosyl-DNA phosphodiesterase 1 (TDP1): qHTS in cells in presence of CPT; Potency, µM (top dose mostly 46.2 µM), for the others: at the highest dose activity change, negative = growth inhibition, hits mostly inhibitors; 12% of 420,000 active; AID 686979, 2013; chicken DT40 Tdp1-/-;hTDP1 cells + 20 nM CPT, ATP luminescence, 48 h; note: potency is the fitted concentration of half-maximal effect; nearly all actives have a fitted effect of over 55% in size
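Chicken DT40 Tdp1-/- cells stably complemented with human TDP1 were seeded at 400 cells/well in medium containing 20 nM camptothecin, exposed to pin-transferred compounds, and grown at 37 °C for at least 48 hr. Viability was read as ATP luminescence.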
IL1B secr inh: qHTS for Inhibitors of Inflammasome Signaling: IL-1-beta AlphaLISA Primary Screen; activity change, % at 57.5 µM; 4.7% of 360,000 active; THP-1 LPS/ATP IL-1B secretion, AlphaLISA, 16 h; hits give low values; in the data active = activity change below about -50%; inconclusive = mostly about -30% to -49%
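Secreted IL-1B measured by AlphaLISA bead assay after 16 h compound exposure of THP-1 cells; compounds (final up to 57.5 uM) added 1 h before LPS (250 ng/mL) and ATP (1.25 mM) stimulation; lower signal means less secretion.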
HT1080 IDH1KD tx: qHTS for induction of synthetic lethality in tumor cells producing 2HG: qHTS for the HT-1080-IDH1KD cell line | HT-1080 IDH1 knockdown viability, ATP luminescence, 48 h | Potency, µM (doses to about 46.1 µM), inactives show top-dose activity, negative = toxicity, most hits filed as cytotoxic | 2% of 360,000 active | AID 686971, 2013;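 note: potency is the fitted concentration of half-maximal effect; 0% = DMSO wells and -100% = cell-free medium wells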
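In this qHTS, HT-1080 cells depleted of IDH1 are exposed for 48 h at 37 °C to compound titrations. Toxicity is scored from CellTiter-Glo luminescence, with DMSO as full viability and medium alone as none.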
DT40 TDP1 no CPT: qHTS for Inhibitors of human tyrosyl-DNA phosphodiesterase 1 (TDP1): qHTS in cells in absence of CPT. Potency, µM (top dose mostly 46.2 µM), for inactives: at the top dose activity change, negative = growth inhibition, actives largely listed as inhibitors. DT40 Tdp1-/- hTDP1 cells, no CPT, ATP luminescence, 48 h. AID 686978, 2013. 15% of 420,000 active; note: potency is the fitted concentration of half-maximal effect; nearly all actives have a fitted effect of over 55% in size
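DT40 Tdp1-/-;hTDP1 cells, no CPT (DMSO vehicle only), 400 cells/well; compounds pin-transferred; ≥48 hr, 37 °C; CellTiter-Glo 30 min RT dark, luminescence read.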
The depositor's hits bear a star; i = inactive; ? = inconclusive; . = no result shown; [ ] = dose if it differs, or a comment. The sample as a whole holds a higher share of hits than the screen did. Unless noted, calls come from the whole dose curve; as a rule, active = well fitted curve in the direction sought with a large enough effect; inconclusive = small, poorly fitted or top-dose-only effect, or another doubt; inactive = no such curve, though single readings can be large; an effect the other way counts as inactive or inconclusive. Unless noted, % is set by controls: 0 for no effect and ±100 for the full control effect.

SMILES	HT1080-NT tox	ALOX12 inh	DT40 TDP1 CPT	IL1B secr inh	HT1080 IDH1KD tx	DT40 TDP1 no CPT
Cc1ccc(CCNC(=O)c2ccc3c(Cl)c4c(nc3c2)CCCC4)cc1	.	3%	?	.	.	18µM*
CCCc1nn(C)c2c(=O)[nH]c(-c3cc(S(=O)(=O)Nc4cccc(C)c4)ccc3OCC)nc12	.	-2%	.	.	.	.
Cc1ccc(CNC(=O)C23CN(Cc4ccccc4)CC2C(c2cccc([N+](=O)[O-])c2)=NO3)cc1 (centres undefined)	2%	2%	?	0	5%	21µM*
CC(C)(C)CC(=O)Nc1nc2c(s1)C[C@@H]1[C@](C)(CO)[C@H](O)CC[C@@]1(C)[C@@H]2CC(=O)NCCN1CCOCC1	.	26%	.	.	.	.
CCC1CCCCN1C(=O)CCCOc1ccccc1 (centres undefined)	8%	-6%	23µM*	-6	3%	?
C#CCN1CCC(C(=O)NC2CCN(C(=O)C3CCCCC3)CC2)CC1	.	-21%	.	.	.	.
Cc1ccccc1-c1nc(CN2CCC(C(=O)NCCCN3CCCC(C)C3)CC2)c(C)o1 (centres undefined)	18µM*	8%	?	.	9.2µM*	?
O=C(Cc1noc(C(=O)NCc2ccncc2)n1)Nc1cccc2ncccc12	.	8%	.	.	.	.
COc1c(Cl)cc(Cl)cc1/C=C/C(=O)c1ccc(NC(=O)c2cccs2)cc1	21µM*	-4%	2.3µM*	-104*	?	2.6µM*
COc1cccc(CN2C(=O)c3ccccc3Sc3ccc(C(=O)N(C)Cc4ccccc4)cc32)c1	.	-22%	?	.	.	18µM*
COc1cc(C(=O)Nc2cccc3c2CCCC3)cc(OC)c1OC	-5%	-7%	?	-3	-14%	?
CCN(CC)c1cc(C)c2cc(NC(=O)c3cccc(F)c3)ccc2n1	.	-21%	?	.	.	23µM*
COc1ccc(C/C(C)=N/NC(=S)Nc2ccccc2)cc1	-7%	?	?	-7	-9%	?
Oc1ccccc1C1=NN(c2ccccc2)C(c2ccc(F)cc2)C1 (centres undefined)	-9%	0%	-16%	-7	-6%	?
O=C1C=CC2(C=C1)O[C@H](Cc1ccccc1)[C@@H](Cc1ccccc1)O2	3.7µM*	0%	1µM*	-100*	1.2µM*	0.65µM*
Cn1c(CNC(=O)CN2CC3CC(C2)[C@H]2CCCC(=O)N2C3)nc2ccccc21 (some centres undefined)	.	84%	.	.	.	.
O=C1/C(=C\c2cc(Cl)c(O)c(Cl)c2)SC(=S)N1Cc1ccccc1	?	-87%	6.5µM*	-19	?	2.3µM*
COC(=O)c1cc2c(ccn2-c2ccc(F)cc2)n1Cc1cccc(OC)c1	-11%	-27%	7.3µM*	-16	?	16µM*
COc1ccc2cc(CN(Cc3ccco3)C(c3nnnn3C3CCCCC3)C(C)C)c(=O)[nH]c2c1 (centres undefined)	1%	173%	23µM*	4	0%	?
COc1ccc(Cl)cc1NC(=O)CN(C)C(=O)c1cc2c(F)cccc2s1	?	-22%	10µM*	39	?	6.5µM*
OCC1(Cc2ccc(Cl)cc2)CCN(Cc2ccc(Oc3ncccn3)cc2)CC1	-14%	-26%	-25%	-90*	?	-19%
COc1ccc(CN2CCC3CC2c2cc(-c4cccc(C)c4)ccc23)cc1 (centres undefined)	-18%	3%	21µM*	-18	-22%	15µM*
COc1ccccc1N(C)S(=O)(=O)c1ccc(C(=O)N(C)Cc2cccc(OC)c2OC)cc1	-2%	8%	?	-6	-1%	21µM*
CC(Oc1ccc(Br)cc1)C(=O)Nc1ccc(S(=O)(=O)N(C)C2CCN(C)CC2)cc1 (centres undefined)	-19%	?	12µM*	-98*	-1%	6.5µM*
COc1ccc(Cl)cc1S(=O)(=O)N1CCC(C(=O)NCCC2=CCCCC2)CC1	2%	444%	23µM*	-17	-11%	?
SMILES	HT1080-NT tox	ALOX12 inh	DT40 TDP1 CPT	IL1B secr inh	HT1080 IDH1KD tx	DT40 TDP1 no CPT
CC(C)N1CCc2c(C#N)c(NCc3cccnc3)n3cnnc3c2C1	.	-8%	.	.	.	.
CCCc1c(C)c2ccc(OCC(=O)OCC)cc2oc1=O	.	29%	.	.	.	.
O=C(COc1ccc(S(=O)(=O)N2CCOCC2)cc1)NCCCn1ccnc1	-2%	-5%	14%	13	12%	-7%
Cc1cc(-c2cc(NC=O)c3ncc(-c4cccc(C(=O)NCCN(C)C)c4)n3c2)cc(C)c1O	26µM*	-22%	?	-3	26µM*	?
Cc1cc(C)n(CC(O)Cn2c3ccccc3c3ccccc32)n1 (centres undefined)	-15%	-13%	-13%	-18	?	?
O=C(O)c1ccc(CN2CCOC[C@H]2c2ncc(-c3ccc(C(F)(F)F)cc3)[nH]2)cc1	.	9%[176 µM]	.	.	.	.
COc1cccc(-n2c(-c3cccc(F)c3)nc3c(cnn3-c3ccc(C)cc3)c2=O)c1	.	-9%	?	.	.	?
CN(c1ccccc1)S(=O)(=O)c1ccc(NC(=S)NC(=O)C2CC2)cc1	-14%	?	?	-11	0%	12µM*
CCOc1cccc(CNc2ccc(O)cc2)c1OCc1ccccc1Cl	?	363%	13µM*	-5	?	12µM*
CCc1ccc(NS(=O)(=O)c2ccc(OC)c(C)c2)cc1	-13%	-9%	?	6	-29%	23µM*
CCSc1oc(-c2cccs2)nc1S(=O)(=O)c1ccccc1	-2%	?	?	0	1%	?
CCOc1ccccc1CN1CCN(c2cc(C)nc(N)n2)CC1CCO (centres undefined)	.	49%	.	.	.	.
O=c1c2cnn(-c3ccccc3)c2nc(-c2cccs2)n1-c1ccc(Br)cc1	10%	i	?	39	6%	0.58µM*
COc1cc2nc(N(CCN(C)C)C(=O)c3ccc(S(=O)(=O)N(C)CC4CCCO4)cc3)sc2cc1OC (centres undefined)	-4%	-28%	-9%	0	4%	-18%
CC(C)S(=O)(=O)N1CCN(c2nc(-c3cccs3)nc3ccccc23)CC1	-15%	.	11µM*	.	-11%	18µM*
O=C(CCn1nc(-c2ccc(Cl)cc2)c2ccccc2c1=O)NC1CCCCC1	.	-9%	.	.	.	.
